# Screening data from PubChem BioAssay.
# The list is not random: actives were taken first. Their share in the collection is about 4.3%.
# HSF1 activator: increases HSF-1 driven luciferase reporter signal; activation, % at 9 µM; 300,000 compounds, 1.7% hits; NIH3T3-HGL HSF-1 luciferase reporter, MG132, 8 h; 100% = twice DMSO control signal;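 active = mean replicate activation of at least 50% with a set share of replicates each reaching 50%; inconclusive = only one of those two conditions met; inactive = mean below 50% and too few replicates reaching it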;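 also: 0% = median of the neutral control wells and 100% = twice that signal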
# esBAF inh: inhibitors of esBAF chromatin remodeling in mouse ES cells; Bmi1-luciferase knock-in reporter, 24 h; 100% = twice the neutral-well signal; reporter increase, % at 12.5 µM; 350,000 compounds, 2% hits; in the data active = activation above about 40%; inconclusive = no clear call, values can overlap the other calls;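 also: 0% = median of the plate's neutral control wells and 100% = double that signal; a rise in the Bmi1 reporter signal indicates esBAF inhibition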
# Wnt act: Wnt/beta-catenin pathway activation; Wnt/beta-catenin reporter cell assay, activator, plate reader; activation, % at 9.35 µM; 300,000 compounds, 1.2% hits; in the data active = activation above about 30%, passing the limit was not always enough; inconclusive = no clear call, values can overlap the other calls;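 also: 0% = neutral control wells and 100% = positive control wells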
# SMARCA2 activ: SMARCA2 function activation, primary screen; MG213 cells, MMTV-luciferase reporter, dexamethasone, overnight; activation, % at 9.1 µM; 370,000 compounds, 1% hits; AID 652017; in the data active = activation above about 7.8%;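 also: 0% = vehicle wells and 100% = reference activator wells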
# HSF1 inh: HSF1 inhibition. activity change, negative = inhibition, % at 7.5 µM (by protocol). NIH3T3-HGL HSE-luciferase, MG132-induced, luminescence 8 h; stronger effect = lower value. 300,000 compounds, 0.77% hits. AID 2098;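 active = more than half of replicate wells show activity change below -50%, luminescence cut by over half; inconclusive = some wells, but at most half, below -50%; inactive = no replicate well below -50%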;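 also: luciferase reports HSF-1 transcriptional activity via heat shock element; 0% = median of DMSO wells and -100% = zero luminescence signal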
# MITF TRPM1 HTS: activators of MITF-driven TRPM1 promoter activity in SK-MEL-5 cells. SK-MEL-5 TRPM1-promoter luciferase, 24 h; % of positive control, neutral wells = 0. activation, % at 12.5 µM. 300,000 compounds, 0.75% hits. AID 588334;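 active = mean activation of at least 80% with every replicate also reaching 80%; inconclusive = mean reaches 80% but some replicate falls short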;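 also: 0% = neutral control wells and 100% = parthenolide positive control wells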
# Numbers without * were called inactive; ? = inconclusive; · = not tested or not shown.
SMILES,HSF1 activator,esBAF inh,Wnt act,SMARCA2 activ,HSF1 inh,MITF TRPM1 HTS
CCN(CC)c1ccc([N+](=O)[O-])cc1C(=O)N1CCOCC1,55*,-1,·,2,8,-7
Cc1ccnc(Sc2ccc([N+](=O)[O-])cn2)n1,8,·,5,-1,5,23
O=C(Cc1csc(Nc2nc(=S)[nH]c3ccccc23)n1)NCc1ccc(Cl)cc1,-1,-7,-5,·,2,-13
O=C(Nc1ccc(Br)cc1Cl)c1ccc2c(=O)n3c(nc2c1)CCC3,55*,·,15,0,31,?
CCCCCCCNC(=O)c1cc(-c2ccncc2)nc2ccccc12,68*,-1,0,1,43,-8
CCOC(=O)c1sc(-c2ccc(Br)cc2)cc1N,9,34,?,3,6,114*
Nc1ccc2nn(-c3ccccc3)nc2c1,·,57*,12,-2,·,1
C[C@H](CO)N1C[C@H](C)[C@@H](CN(C)C(=O)C2CC2)OCc2ccccc2-c2ccccc2C1=O,·,-3,·,·,·,·
CN(C)C(=O)C[C@@H]1CC[C@@H](NC(=O)NC2CCCCC2)[C@H](CO)O1,·,-1,·,·,·,·
Cc1noc(C)c1NC(=O)Nc1ccc2c(c1)C(=O)N([C@@H](C)CO)C[C@H](C)[C@@H](CN(C)S(=O)(=O)c1ccccc1)OCCCC[C@H](C)O2,·,2,·,·,·,·
COc1cccc(S(=O)(=O)Nc2ccc3c(c2)C(=O)N(C)C[C@H](OC)[C@@H](C)CN(Cc2ccccc2F)[C@@H](C)CO3)c1,·,1,·,·,·,·
Cc1ccc(CN2CCN(C3CCCC3)C(CCO)C2)s1 (centres undefined),8,-1,31*,-4,-4,8
Cc1ccc(C(C)(C)NC(=O)C2CCC(=O)N(CCCN3CCOCC3)C2)cc1 (centres undefined),-22,1,1,-4,-8,-6
Cn1ccsc1=NC(=O)c1ccc(S(=O)(=O)C(F)F)cc1,28,58*,1,1,3,59
O=C(COC(=O)c1cccc(-n2cnnn2)c1)c1ccc(Br)cc1,25,49*,23,4,12,22
Cc1cc(/C=C2\NC(=S)N(C)C2=O)ccc1N1CCCC1,-5,65*,53*,-1,-6,50
CCOc1ccc2nc(NC(=O)CS(=O)(=O)c3ccccc3)sc2c1,-5,34,·,4,9,29
CN1[C@H](C(=O)Nc2ccccc2)[C@@H](CO)[C@@H]2Cn3c(ccc(-c4ccccc4)c3=O)[C@@H]21,·,-4,·,·,·,·
CCOC(=O)c1c(NC(=O)c2cccs2)sc2c1CCN(C(=O)OCC)C2,71*,-10,-1,1,35,15
Cc1ccc(C(=O)NC(=C(Cl)Cl)S(=O)(=O)c2ccccc2)cc1,113*,·,9,5,52,14
CCC(=O)NC[C@@H]1[C@@H](c2ccccc2)[C@@H](CO)N1C(=O)C1CC1,·,-5,·,·,·,·
O=C(CSc1c2c(nc3cc(Cl)ccc13)CCCC2)NCCCN1CCOCC1,189*,·,-1,-4,141,-12
CS(=O)(=O)Nc1cccc(NC(=O)c2ccc(-c3ccc(F)c(F)c3)c3ccoc23)c1,·,6,5,0,·,·
COC(=O)c1cccc(NC(=O)NC(=O)c2ccccc2Cl)c1,-23,·,19,2,-12,-58
C[C@@H]1CN([C@@H](C)CO)S(=O)(=O)c2ccc(C#Cc3ccncc3)cc2O[C@H]1CN(C)C,·,-7,·,·,·,·
COc1ccc(C2C3=C(CCCC3=O)Nc3nc(-c4cc(OC)c(OC)c(OC)c4)nn32)cc1OC (centres undefined),7,2,-1,-2,1,·
CC(Oc1ccc2c(-c3ccccc3)cc(=O)oc2c1)C(=O)O (centres undefined),·,2,·,0,·,-12
CCN(N=O)c1ccc(C=C2C=Cc3ccccc32)cc1,·,·,41*,-3,·,97*
O=C(NCC[C@@H]1CC[C@@H](NC(=O)c2cnccn2)[C@@H](CO)O1)Nc1ccc(F)cc1,·,-5,·,·,·,·
CC(=O)Nc1ccc(C=NNc2ccc([N+](=O)[O-])cn2)cc1,·,89*,14,7,·,46
